Screens as filed in PubChem.
In the library only some 3.6% were active in any assay of this set; here they are far more common.
D1 antag: Antagonist of Human D 1 Dopamine Receptor: qHTS. HEK293 TREx D1 cells, calcium flux, dopamine EC80; active compounds read low. activity change, negative = inhibition, % at 10 µM. actives 3.2% (n = 360,000); in the data active means activity change below about -30%; further: on the % scale 0 is the no-effect control and ±100 the full control effect
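After overnight tetracycline induction at 30 C, force-coupled D1 HEK293 cells took up a no-wash calcium dye at room temperature. Compounds were added and monitored 180 s, and the response to EC80 dopamine was then recorded.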
LDHA block: qHTS assay for inhibitors of human lactate dehydrogenase | L-lactate dehydrogenase A chain (Homo sapiens), P00338 | purified LDHA, NADH/diaphorase-resazurin fluorescence; active compounds read low | activity change, % (values are at about 110 or 230 µM) | actives 0.15% (n = 480,000) | AID 1347041, 2019; in the data active means activity change below about -30%;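 further: plate controls were DMSO wells for no effect and wells without enzyme for full effect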
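Human LDH5 at 2 nM final in Tris HCl pH 7.4 with 0.06 mM NADH and 0.2 mM pyruvate, reacted 5 minutes at room temperature. Remaining NADH coupled via diaphorase/resazurin; resorufin fluorescence read at 0 and 20 minutes, normalized to enzyme-free and DMSO wells.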
TRHR PAM: qHTS for Small Molecule Agonists and Allosteric Enhancers of Human TRH Receptor: Primary Screen for Enhancers; Thyrotropin-releasing hormone receptor (Homo sapiens), P34981; TRHR cells, fluo-8 calcium fluorescence, EC20 TRH enhancement; enhancement, % at 2 µM; actives 0.66% (n = 360,000); AID 493056, 2011; in the data active means enhancement above about 30%; further: 0% is about no effect
Target sequence (P34981 whole entry, looked up): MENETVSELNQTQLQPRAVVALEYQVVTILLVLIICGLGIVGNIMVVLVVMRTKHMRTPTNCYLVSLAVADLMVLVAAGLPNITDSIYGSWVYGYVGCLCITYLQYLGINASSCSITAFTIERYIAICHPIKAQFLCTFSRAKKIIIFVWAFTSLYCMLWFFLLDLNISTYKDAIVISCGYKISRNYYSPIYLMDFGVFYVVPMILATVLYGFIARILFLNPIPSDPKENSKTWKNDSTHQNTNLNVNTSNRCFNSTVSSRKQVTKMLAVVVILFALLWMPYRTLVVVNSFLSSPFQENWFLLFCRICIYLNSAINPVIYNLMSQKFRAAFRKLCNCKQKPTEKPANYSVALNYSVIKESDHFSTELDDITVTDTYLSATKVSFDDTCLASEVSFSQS
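TRHR-expressing cells loaded with fluo-8 calcium dye were read kinetically (ex 480/em 530) during compound addition, then stimulated with an EC20 of TRH (10 nM final). Enhancement of the Gq-mediated intracellular calcium response was scored.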
TRHR ag: qHTS for Small Molecule Agonists and Allosteric Enhancers of Human TRH Receptor: Primary Screen for Agonists; Thyrotropin-releasing hormone receptor (Homo sapiens), P34981; TRHR cells, calcium flux fluo-8, FDSS agonist mode; activation, % at 2 µM; actives 0.18% (n = 360,000); AID 493084, 2011; further: 0% is about no effect
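Agonist-mode FDSS calcium read (Ex 480/Em 530, 1 s cycles) in 1536-well TRHR cells with fluo-8 dye, after 10-cycle baseline and 23 nL compound addition; TRH at EC20 (10 nM final) added afterwards for the enhancer phase.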
D1 ag: Allosteric Agonists of the Human D1 Dopamine Receptor: qHTS; D(1A) dopamine receptor (Homo sapiens), P21728; HEK293 T-REx D1 cells, calcium flux, agonist mode; activation, % at 2 µM; actives 1% (n = 360,000); AID 504660, 2011; further: 0% is about no effect
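Agonism was scored from calcium flux recorded over 180 s (1 read/s) after pintool compound addition, following a 10-cycle baseline. Cells were inducible force-coupled HEK293 TREx D1, plated overnight at 30 C and loaded with no-wash calcium dye.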
D1 PAM: Potentiators of Human D1 Dopamine Receptor: qHTS; HEK293 TREx D1 cells, calcium flux, dopamine EC20 potentiation; actives 0.036% (n = 360,000); AID 504651, 2011; D(1A) dopamine receptor (Homo sapiens), P21728; potentiation, % at 10 µM; in the data active means potentiation above about 30%; further: 0% is about no effect
The depositor's hits bear a star; . = not tested or not shown; ! = not confirmed by another sample. Unless noted, no stated cut-off is given here; in the data, active means activation above about 30%; inactive means the rest.

SMILES	D1 antag	LDHA block	TRHR PAM	TRHR ag	D1 ag	D1 PAM
Oc1ccc2c(-c3ccc(F)cc3)noc2c1	.	-21.3	.	.	.	.
C/C(=N\NC(=O)c1nn(C)c(C)c1Br)c1ccc(NC(=O)c2ccoc2C)cc1	-1.6	-4.9	30.9*	-0.9	2.2	-0.1
COc1ccc(S(=O)(=O)N2CCCC(C(=O)NCc3ccccc3)C2)cc1 (stereo not given)	-30.9*	-3.0	-1.8	0.2	17.7	-6.4
Cn1cc([C@@H]2C[C@H]3CN(Cc4cccc(Cl)c4)C(=O)[C@]34CCCN24)c(-c2ccccc2)n1	-30.9*	3.9	3.6	-0.8	17.2	-4.2
COC(=O)c1cc(NC(=O)CSc2nnc(N)s2)ccc1Cl	10.1	-0.3	34.0*	0.4	1.5	-3.8
COC(C(=O)Nc1ccc(NC(=O)C(OC)c2ccccc2)cc1)c1ccccc1 (stereo not given)	-24.7	0.8	-3.1	3.5	5.2	-1.2
COC(=O)c1ccc(OC(=O)c2cc(-c3cccs3)nc3ccccc23)cc1	.	5.1	.	.	.	.
COc1ccc2[nH]c(=O)c(CN(CCCN3CCOCC3)C(=O)NCc3ccccc3)cc2c1	-37.1*	-6.6	-1.1	0.5	0.6	-0.5
COCCNC(=S)N(C)[C@H]1C[C@H]2c3cc(-c4ccccc4)ccc3CCN2C(=O)[C@H]1[C@H](C)O	.	-32.1*	.	.	.	.
COc1ccc(NS(=O)(=O)c2ccc(-n3cccn3)cc2)cc1OC	-33.1*	-10.7	-2.9	0.7	14.5	-6.8
COc1ccc(Nc2ccccc2NC(=O)c2cccc(F)c2)cc1	.	9.0	.	.	.	.
CCNS(=O)(=O)c1cc(C(=O)NC(C)COC)ccc1OC (stereo not given)	.	5.3	.	.	.	.
CCc1ccc(OCC(=O)Nc2ccc3c(c2)c2ccccc2n3CC)cc1	-3.1	-4.4	2.5	-0.2	-2.0	-6.9
O=C(CCc1nc2sc3c(c2c(=O)[nH]1)CCC3)NCc1cccc(C(F)(F)F)c1	.	1.7	.	.	.	.
N#Cc1c(C(F)(F)F)cc(-c2cccs2)nc1SCC(=O)Nc1cccc(Br)c1	-15.6	-9.4	14.6	30.0*	184.0*	4.2
Cc1cccc(OCCC(=O)NC(C)c2ccc(F)cc2)c1 (stereo not given)	.	4.1	.	.	.	.
O=C(Nc1cccc(Cl)c1Cl)c1snnc1-c1ccccc1	7.6	0.9	-2.1	0.3	26.1	-3.5
C/C(CC(=O)Nc1ccc(Cl)cc1)=N\NC(=O)C1CCCCC1	.	7.7	.	.	.	.
O=C(c1ccc(COc2ccc(Cl)cc2)o1)N1CCN(Cc2ccc3c(c2)OCO3)CC1	-42.9*	-1.7	-7.0	1.5	10.7	-11.4
c1ccc(CNc2ccc(N3CCCCC3)cc2)cc1	.	11.7	.	.	.	.
COc1ccc(C(=O)Nc2cc3c(cc2C#N)OCO3)cc1S(=O)(=O)N1CCCCC1	.	-6.0	.	.	.	.
Cc1ccc(CNC(=O)c2ccc(CNc3c(N4CCCC4)c(=O)c3=O)cc2)cc1	-14.1	-3.5	2.9	-0.3	0.3	.
O=C(CC1C(=O)NCCN1Cc1c(F)cccc1Cl)NCCCN1CCCC1=O (stereo not given)	-38.8*	-13.4	3.7	0.4	0.6	1.6
Cc1c(N2C(=O)/C(=C\c3ccc(N(C)C)cc3)N(C)C2=S)c(=O)n(-c2ccccc2)n1C	7.2	6.0	6.1	16.4	37.5*	-0.1
COc1cccc(NC(=O)c2oc3ccccc3c2NC(=O)c2ccc3c(c2)OCO3)c1	-0.2	-1.3	3.3	1.9	5.6	-4.5
SMILES	D1 antag	LDHA block	TRHR PAM	TRHR ag	D1 ag	D1 PAM
O=C(Nc1ccc(C(F)(F)F)cc1)C1CCN(c2cnccn2)CC1	-55.9*!	-2.0	-2.5	0.0	5.3	-4.0
CCOC(=O)c1ccc(NC(=O)CSc2nnc(-c3cccc(Cl)c3)n2C)cc1	.	6.1	.	.	.	.
CN(C)CC(O)COc1ccc(NC(=O)Nc2ccccc2)cc1 (stereo not given)	.	-0.8	.	.	.	.
COc1ccccc1NC(=S)NCC1CCC(CNC(=S)Nc2ccccc2OC)CC1 (stereo not given)	-84.9*	-7.2	27.3	-0.2	0.9	0.3
COc1cc(Cl)c(C)cc1NC(=O)CSc1nnc(CN2CCCC2)n1-c1ccccc1	.	1.3	.	.	.	.
O=C(C1CCC1)N1CCN(c2cccc(C(F)(F)F)c2)CC1	-54.1*	0.3	3.5	-0.4	4.6	-7.2
COc1ccc(C2(C)NC(=O)N(CC(=O)N3CCc4ccccc43)C2=O)cc1OC (stereo not given)	11.3	-2.1	-3.5	-0.7	0.6	2.6
O=[N+]([O-])c1ccc(C=CC=Cc2ccccc2)cc1	.	-5.7	.	.	.	.
CC(=O)Nc1ccc(S(=O)(=O)NC(C)C(=O)NCC(c2ccco2)N2CCCCC2)cc1 (stereo not given)	-46.4*	0.8	3.4	0.0	0.5	-2.3
CN1CC=C2C(C#N)=C(N)C(C#N)(C#N)C(CCc3ccccc3)C2C1 (stereo not given)	-61.8*	20.5	22.2	4.6	8.1	-8.8
CC(=O)c1ccc(C(=O)Nc2nnc(-c3ccc(Cl)cc3)o2)cc1	-31.9*	-2.1	2.4	-0.8	-0.3	-8.8
O=C(N/C(=C\c1cccnc1)C(=O)N1CCC(O)CC1)c1ccccc1	-9.3	-2.6	4.6	0.8	1.6	2.1
C/C(=N\N=C1\NC(=O)CC(C(=O)O)S1)c1cccs1 (stereo not given)	.	-4.2	.	.	.	.
CS(=O)(=O)N1CCCc2cc(C(=O)CSc3nnc(C4CC4)n3Cc3ccccc3)ccc21	.	-19.3	.	.	.	.
Cc1ccnc(NC(=O)CC(NC(=O)c2ccccc2Cl)c2ccccc2)c1 (stereo not given)	9.6	-2.8	-3.1	0.0	3.7	-3.1
CCc1ccc(/C=C2/Sc3ccccc3N(CC(=O)NCCCN3CCOCC3)C2=O)cc1	-52.4*	0.3	7.9	5.0	8.6	-6.0
CC(C)(C)c1csc(NC(=O)C2CC(=O)N(Cc3ccco3)C2)n1 (stereo not given)	.	1.4	.	.	.	.
O=C(C1CCCCC1)N1CCCn2c1nc1ccccc12	-45.2*	-9.9	3.0	0.1	7.4	-1.3
COC(=O)c1cccc(NC(=S)Nc2ccc(Cl)c(Cl)c2)c1	-30.9*	-4.2	-7.3	0.4	7.4	-3.6
O=C(CNC(=O)Cc1ccccc1)NCC(=O)OCC(=O)c1cccc2ccccc12	8.3	-41.1*!	1.5	-0.6	-2.3	-0.9
Nn1c(SCc2cccc(Br)c2)nnc1-c1cccnc1	-13.0	-7.7	6.4	0.3	-0.6	7.2
CSc1ccc(C2C(C(=O)c3ccco3)=C(O)C(=O)N2c2nnc(SC)s2)cc1 (stereo not given)	-11.0	1.3	7.5	18.3	31.3*	0.0
